We go through 3 compounds from PubChem BioAssay.

Values joined by “and” are separate entries in the source; they are usually repeats but may differ in a detail not shown here. Equal values may be shown once. Active and inactive are the calls of the source.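 The calls were made as follows, unless noted: active = thallium flux through the channel raised or lowered by more than 3 SD from vehicle-only wells, actives on both sides; inactive = the rest.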

Assay [1] can be described thus: stimulators of nuclear beta-catenin in C2C12, primary screen, imaging, WNT3A-conditioned medium, mouse C2C12, NPC library (AID 1117326; in the data active = nuclear beta-catenin stimulation mostly above about 4.2%, no sharp cut-off; inactive = mostly below about 10%). The following applies: stronger effect = higher value.
Assay [2] can be described thus: stimulators of insulin release from INS-1E, primary screen, cell-based, 5 mM glucose, NPC library (AID 1117329;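 active = compound raises insulin release from rat beta cells at 5 mM glucose, no numeric limit stated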). The following applies: rat INS-1E insulin secretion, at 10 µM, stronger effect = higher value.
The nature of assay [3]: growth inhibition of GSK3B-pretreated HCT116 cells – cell-based, CellTiter-Glo, 0.2 to 20 µM (AID 1117336;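 active = compounds lowering colon cancer cell viability after pretreatment blocking the GSK3B kinase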). The following applies: HCT116 viability after GSK3B inhibitor, at 20 µM, stronger effect = higher value. Background: In ATP-based viability assays light output follows the ATP content of the culture.
Assay [4] can be described thus: inhibition of endothelial tube formation, primary screen, imaging, VEGF stimulated, CD31 staining, tube area, NPC library (AID 1117340;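 active = compound that reduces growth-factor-driven endothelial tube area in a mixed cell culture, no cutoff stated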). The following applies: VEGF-stimulated ADSC/ECFC co-culture, at 10 µM, stronger effect = higher value.
A short description of assay [5]: glucagon-like peptide 1 release enhancers, primary assay, NCI-H716 cell line, NPC library (AID 1117341;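 active = compound raises GLP1 secretion from the human gut endocrine cells, with no numeric limit stated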). The following applies: NCI-H716 cells, at 10 µM, stronger effect = higher value.
Assay [6] can be described thus: HCT116 colon cancer cell growth inhibition, primary screen, CellTiter-Glo luminescence, NPC library (AID 1117342;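 active = compounds that lower survival of HCT116 colon cancer cells in the luminescence readout, no numeric limit stated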). The following applies: at 20 µM (top of the series).
A short description of assay [7]: CellTiter-Glo luminescent readout of SW480 viability loss, NPC library primary (AID 1117343;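 active = compounds that lower viability of the colon cancer cells in the luminescence readout, with no numeric limit stated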). The following applies: CellTiter-Glo luminescence; at 20 µM (top of the series).
Assay [8] in a line: decreased DLD-1 cellular survival, CellTiter-Glo luminescent readout, NPC compound collection, primary HTS (AID 1117346;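 active = compounds that lower survival of DLD-1 colon cancer cells in the luminescence readout, no cutoff given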). The following applies: DLD-1 viability, CellTiter-Glo luminescence; at 20 µM (top of the series).
The target of assay [9] is 6-phosphogluconate dehydrogenase, decarboxylating (Homo sapiens) (UniProt P52209). The experiment in a line: 6PGD enzyme inhibitors, primary screen, biochemical, human, recombinant enzyme, NADPH absorbance (AID 1159550;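 active = at least 20% inhibition of 6-phosphogluconate dehydrogenase activity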). The settings on record: recombinant 6PGD, NADPH absorbance 341 nm; at 10 µM; stronger effect = higher value.
The nature of assay [10]: sensitizers of A549 cells to miR-34 induction, primary screen, imaging, A549 dox-inducible miR-34, nuclei and caspase counts (AID 1347080;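 active = compounds whose cell count with miR-34 switched on is under 0.7 times the count with it off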). The settings on record: A549 miR-34 inducible, Hoechst nuclei count, 48 h.
The target of assay [11] is NAD(+) hydrolase SARM1 (Homo sapiens) (UniProt Q6SZW1). The experiment in a line: SARM1 TIR NADase inhibitors, cell lysate, NAD-Glo luminescence (AID 1508614;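 active = compound whose remaining NAD level is above about 45 nM, limit read from the data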;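 also: higher remaining NAD means stronger inhibition of SARM1 NADase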). The following applies: SAM-TIR HEK293T lysate NADase, at 1 µM, stronger effect = higher value.
Assay [12] addresses Mitogen-activated protein kinase 7 (Homo sapiens) (UniProt Q13164). The experiment in a line: ERK5 transactivation activators in reporter cells, primary screen, cell-based, HTS (AID 1508626;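 active = luciferase signal above three times the same-plate solvent-only control wells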;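 also: luciferase driven by Gal4-ERK5 fusion binding five Gal4 sites before minimal TATA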). The settings on record: HeLa Gal4-ERK5 transactivation, 18 h, at 5 µM, stronger effect = higher value.
For the next assay, the system named is F380Y. The experiment in a line: modulators of BK channel variants, profiling panel, selectivity assay, cell-based, U2OS BacMam, thallium flux, beta subunits (AID 1259406).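 Also: initial slope of Thallos dye fluorescence rise after thallium is added; log ratio against the mean of 0.3% DMSO vehicle wells on the same plate.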 The following applies: at 30 µM.
A further assay deals with F380Y/beta2Delta. The assay is described as above. The settings on record: at 30 µM.
Assay [13] addresses Calcium-activated potassium channel subunit alpha-1 (Homo sapiens) + Leucine-rich repeat-containing protein 26 (Homo sapiens) (UniProt Q12791+Q2I0M4). The description is as above. The settings on record: F380Y/Slo1WT/gamma1, at 30 µM.
A further assay concerns R275C. The assay is described as above. The settings on record: at 30 µM.
Another assay concerns R275C/beta1. Described as above. The settings on record: at 30 µM.
The next assay deals with R275C/beta2Delta. The description is as above. The following applies: at 30 µM.
The nature of assay [14]: survival rescue of mitochondrial mutant cells in low glucose, primary screen, MELAS cybrids, Rieske KO mouse fibroblasts, CellTiter-Glo (AID 1508586;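 active = mean z-score across replicates of 1.96 or higher in either the MELAS or the Rieske mutant cell line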;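 also: z relative to plate mean and SD of compound and empty wells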).
The mark [15] stands for this setting: stronger effect = lower value, cell number ratio, induced over uninduced.
Where [16] appears, read: measured here: relative caspase fold change +Dox/-Dox.
The mark [17] stands for this setting: measured here: total cells with miR-34 induction, stronger effect = lower value.
The mark [18] stands for this setting: measured here: total cells without miR-34 induction.

Chain of Mitogen-activated protein kinase 7 (Homo sapiens) (Q13164 whole entry, looked up, the tested form may be a part): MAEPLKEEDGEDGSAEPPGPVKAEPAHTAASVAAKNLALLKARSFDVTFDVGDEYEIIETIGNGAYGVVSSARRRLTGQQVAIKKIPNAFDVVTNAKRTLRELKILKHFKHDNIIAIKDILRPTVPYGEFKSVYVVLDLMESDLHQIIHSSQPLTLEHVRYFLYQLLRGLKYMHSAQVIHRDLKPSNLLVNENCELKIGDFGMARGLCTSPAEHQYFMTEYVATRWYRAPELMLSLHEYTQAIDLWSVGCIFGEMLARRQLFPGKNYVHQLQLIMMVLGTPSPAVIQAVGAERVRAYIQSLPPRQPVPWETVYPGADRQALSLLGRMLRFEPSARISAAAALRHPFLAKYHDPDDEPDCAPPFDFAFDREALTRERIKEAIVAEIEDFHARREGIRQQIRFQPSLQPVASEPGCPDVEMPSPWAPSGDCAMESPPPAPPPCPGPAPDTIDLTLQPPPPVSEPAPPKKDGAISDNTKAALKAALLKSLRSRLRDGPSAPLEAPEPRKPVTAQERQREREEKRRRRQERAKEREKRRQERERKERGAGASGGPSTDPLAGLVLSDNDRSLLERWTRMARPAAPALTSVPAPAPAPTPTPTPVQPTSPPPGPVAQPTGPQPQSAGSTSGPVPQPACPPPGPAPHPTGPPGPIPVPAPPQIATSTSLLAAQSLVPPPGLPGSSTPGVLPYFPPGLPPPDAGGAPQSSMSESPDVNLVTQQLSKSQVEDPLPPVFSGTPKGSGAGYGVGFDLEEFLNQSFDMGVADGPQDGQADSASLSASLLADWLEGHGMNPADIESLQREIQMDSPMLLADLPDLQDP
Chain of 6-phosphogluconate dehydrogenase, decarboxylating (Homo sapiens) (P52209 whole entry, looked up): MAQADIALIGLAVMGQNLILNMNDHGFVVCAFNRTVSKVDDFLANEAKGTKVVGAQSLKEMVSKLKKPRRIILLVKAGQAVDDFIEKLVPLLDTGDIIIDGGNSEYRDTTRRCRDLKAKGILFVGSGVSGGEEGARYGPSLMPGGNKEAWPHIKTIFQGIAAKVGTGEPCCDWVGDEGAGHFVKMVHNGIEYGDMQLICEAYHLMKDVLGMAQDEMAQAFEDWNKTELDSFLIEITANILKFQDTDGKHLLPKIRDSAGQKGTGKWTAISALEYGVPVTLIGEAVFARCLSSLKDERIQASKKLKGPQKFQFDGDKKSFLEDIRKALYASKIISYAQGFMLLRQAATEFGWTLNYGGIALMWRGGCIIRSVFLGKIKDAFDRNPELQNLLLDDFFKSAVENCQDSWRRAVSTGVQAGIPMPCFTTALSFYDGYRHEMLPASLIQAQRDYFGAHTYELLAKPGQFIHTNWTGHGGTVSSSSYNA
Chain of Calcium-activated potassium channel subunit alpha-1 (Homo sapiens) + Leucine-rich repeat-containing protein 26 (Homo sapiens) (Q2I0M4 whole entry, looked up, one chain of several): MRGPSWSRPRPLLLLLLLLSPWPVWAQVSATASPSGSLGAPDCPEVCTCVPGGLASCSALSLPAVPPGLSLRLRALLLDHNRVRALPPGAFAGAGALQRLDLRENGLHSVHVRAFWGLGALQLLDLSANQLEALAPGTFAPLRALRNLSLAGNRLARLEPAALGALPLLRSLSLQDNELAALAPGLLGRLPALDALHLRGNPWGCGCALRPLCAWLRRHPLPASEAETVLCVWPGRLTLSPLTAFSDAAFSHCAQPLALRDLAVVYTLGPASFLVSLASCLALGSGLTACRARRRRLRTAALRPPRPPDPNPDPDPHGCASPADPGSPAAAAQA
Chain of NAD(+) hydrolase SARM1 (Homo sapiens) (Q6SZW1 whole entry, looked up, the tested form may be a part): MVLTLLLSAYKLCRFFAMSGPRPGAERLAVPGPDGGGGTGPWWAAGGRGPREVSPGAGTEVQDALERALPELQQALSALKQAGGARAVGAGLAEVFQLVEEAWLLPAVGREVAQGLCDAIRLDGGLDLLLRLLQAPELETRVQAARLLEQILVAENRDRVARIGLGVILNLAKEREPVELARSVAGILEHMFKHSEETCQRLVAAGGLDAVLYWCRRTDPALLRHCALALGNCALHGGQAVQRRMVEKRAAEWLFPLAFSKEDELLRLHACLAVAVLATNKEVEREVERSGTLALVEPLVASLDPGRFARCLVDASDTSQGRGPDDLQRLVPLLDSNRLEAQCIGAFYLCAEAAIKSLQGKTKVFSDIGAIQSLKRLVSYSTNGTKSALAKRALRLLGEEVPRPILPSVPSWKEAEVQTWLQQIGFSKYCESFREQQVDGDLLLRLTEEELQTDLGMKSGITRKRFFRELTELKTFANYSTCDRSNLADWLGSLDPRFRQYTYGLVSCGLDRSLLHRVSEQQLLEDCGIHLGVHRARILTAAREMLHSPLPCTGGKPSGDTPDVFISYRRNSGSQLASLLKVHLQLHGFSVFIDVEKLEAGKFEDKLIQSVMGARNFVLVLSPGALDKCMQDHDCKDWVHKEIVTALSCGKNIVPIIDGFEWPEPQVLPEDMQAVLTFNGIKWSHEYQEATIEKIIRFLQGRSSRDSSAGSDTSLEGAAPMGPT

With `CCCCCCCCCCC[C@@H](C[C@@H]1OC(=O)[C@H]1CCCCCC)OC(=O)[C@H](CC(C)C)NC=O`, the nuclear beta-catenin stimulation was 2.8% (inactive) in assay [1] (at 10 µM) and 4.5% in [1] (stimulation, at 2 µM). In addition, the insulin secretion stimulation in assay [2] was -1.7% (inactive). Moreover, in [3], the viability decrease is 42.4% (inactive). For the same compound, the tube area decrease in [4] was 102% (active). For the same compound, the GLP1 secretion stimulation in assay [5] is 0.9% (inactive). Further, the inhibition of viability in assay [6] was 32.5% (inactive). In addition, the values for the viability decrease (inhibition) in assay [7] and in [8] were 107% (active) and 79.1% (active), respectively. In [9], the inhibition (as a rule, the drop in the measured response relative to a control, in per cent) is -8.26% (inactive). The fold change in assay [10] (setting [15]) is 0.867 (inactive); in [10] (setting [16]) it was 2.26. The cell count in [10] (setting [17]) turned out to be 7850; in assay [10] (setting [18]), 9060. Further, the remaining NAD in assay [11] is 10 nM (inactive). For the same compound, the luciferase signal in [12] is 48 AU (inactive). The log fold change Tl+ flux in the assay with F380Y is 0.0597 (inactive); with F380Y/beta2Delta, 0.0435 (inactive); in assay [13], 0.0135 (inactive); with R275C, -0.0306 (inactive); in the assay on R275C/beta1 it was -0.0228 (inactive); in the assay on R275C/beta2Delta it was -0.0121 (inactive).
As to `C[C@]12CCC(=O)C=C1CC[C@@H]1[C@@H]2[C@@H](O)C[C@@]2(C)[C@H]1CC[C@]2(O)C(=O)COC(=O)CCC(=O)O`, the nuclear beta-catenin stimulation was 0.9% (inactive) in assay [1] (at 10 µM) and 3% in assay [1] (stimulation, at 2 µM). The insulin secretion stimulation in assay [2] is 1.4% (inactive). In addition, the viability decrease in assay [3] was 0.2% (inactive). In addition, the tube area decrease in assay [4] was 5.6% (inactive). Besides, the GLP1 secretion stimulation in assay [5] is -1.5% (inactive). In addition, in [6], the inhibition of viability is 6.6% (inactive). The viability decrease (inhibition) in assay [7] was -13.6% (inactive); in [8], 13.1% (inactive). Besides, in assay [9], the inhibition is 1.94% (inactive). Further, the fold change in [10] (setting [15]) was 0.985 (inactive); in assay [10] (setting [16]) it was 1.65. In addition, the values for the cell count in assay [10] (setting [17]) and in assay [10] (setting [18]) were 7160 and 7270, respectively. Moreover, the remaining NAD in assay [11] was 10 nM (inactive). Also, the luciferase signal in assay [12] was 96 AU (inactive). For the same compound, the log fold change Tl+ flux in the assay on F380Y is 0.0328 (inactive); with F380Y/beta2Delta, 0.00491 (inactive); in [13], 0.0102 (inactive); with R275C, 0.0834 (inactive); in the assay on R275C/beta1, 0.0319 (inactive); in the assay with R275C/beta2Delta, 0.0103 (inactive).
Regarding `C[C@]12CCC(=O)C=C1CC[C@@H]1[C@@H]2[C@@H](O)C[C@@]2(C)[C@H]1CC[C@]2(O)C(=O)CO`, the nuclear beta-catenin stimulation was -0.3% (inactive) in assay [1] (at 10 µM) and 0.1% in assay [1] (stimulation, at 2 µM). Moreover, the insulin secretion stimulation in assay [2] is 1.1% (inactive). Also, the viability decrease in assay [3] is -18.7% (inactive). Further, the tube area decrease in assay [4] was 9.1% (inactive). Further, in assay [5], the GLP1 secretion stimulation was 1.8% (inactive). Further, in assay [6], the inhibition of viability was -13.9% (inactive). In addition, the viability decrease (inhibition) was 14.7% (inactive) in [7] and -6.7% (inactive) in assay [8]. Besides, the inhibition in [9] was -14.6% (inactive). Besides, the z-score in assay [14] (MELAS cybrid survival, CellTiter-Glo 48 h, stronger effect = higher value) was -0.02 (inactive) and 0.332 (inactive); in [14] (Rieske KO mouse fibroblast survival, CellTiter-Glo 72 h), -0.00651 and 1.17. Besides, in assay [11], the remaining NAD was 10 nM (inactive). Further, the luciferase signal in [12] was 124 AU (inactive). The log fold change Tl+ flux in the assay with F380Y was 0.0399 (inactive); in the assay on F380Y/beta2Delta, 0.0274 (inactive); in assay [13], -0.00874 (inactive); in the assay with R275C, -0.0265 (inactive); in the assay with R275C/beta1, -0.0128 (inactive); in the assay with R275C/beta2Delta it was 0.0134 (inactive).
